Rows were chosen to be rich in hits. Some 2.4% of all compounds tested hit in one or more screens of this group.
D2 ag-1 – agonists of human D2 dopamine receptor (beta-arrestin); 360,000 tested, 0.084% active; DiscoveRx PathHunter D2 beta-arrestin, luminescence, 90 min; 100% = 57 uM dopamine signal; P14416; activation, % (concentration not given with the values); AID 624465; in the data active = activation above about 40%
Target sequence (P14416 whole entry, looked up): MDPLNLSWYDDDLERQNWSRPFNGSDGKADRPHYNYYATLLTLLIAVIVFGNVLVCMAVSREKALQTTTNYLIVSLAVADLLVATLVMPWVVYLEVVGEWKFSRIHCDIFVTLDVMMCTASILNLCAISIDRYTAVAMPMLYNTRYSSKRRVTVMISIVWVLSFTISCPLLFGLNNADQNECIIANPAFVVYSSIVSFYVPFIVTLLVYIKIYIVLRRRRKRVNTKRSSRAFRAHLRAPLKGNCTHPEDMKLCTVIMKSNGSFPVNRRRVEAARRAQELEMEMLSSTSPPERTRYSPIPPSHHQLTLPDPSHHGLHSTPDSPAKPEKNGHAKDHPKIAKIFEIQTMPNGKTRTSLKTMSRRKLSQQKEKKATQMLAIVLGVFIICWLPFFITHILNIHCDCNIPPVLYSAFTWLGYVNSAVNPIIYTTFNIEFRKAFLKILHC
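Agonist mode: compounds alone added to overnight-plated D2 PathHunter cells for 90 min at 37 C, with 57 uM final dopamine (EC100) defining full response. Beta-arrestin recruitment detected by chemiluminescent reagent, read after 1 h at ambient temperature.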
D2 ag-2 – D2 dopamine receptor (human) agonism; P14416; HEK293 T-REx D2 cells, calcium flux agonist mode; activation, % at 2 µM; 340,000 tested, 0.53% active;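 active = activation over 3 SD above normal in the single-dose calcium agonist read, cut at about 30% in these data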
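HEK293 Trex D2 cells, tetracycline-induced, o/n 30 C 5% CO2; no-wash Ca dye, RT 30–90 min; 10-cycle baseline, 23 nl cpd added, kinetic Ca read 180 s; agonist hits = positive Ca response.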
D2 PAM-1 – positive allosteric modulators of human D2 dopamine receptor; AID 485347; potentiation, % at 10 µM; HEK293 T-REx D2, calcium flux, EC20 dopamine potentiation; 340,000 tested, 0.34% active; P14416;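 active = potentiation over 3 SD above the plate norm, cut at about 30% in these data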
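Potentiation of an EC20 dopamine calcium response is measured in a force-coupled, tetracycline-inducible Hek293 Trex D2 line. Compound-only kinetic reads over 180 s flag agonists before dopamine addition.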
D2 PAM-2 – human D2 receptor positive allosteric modulation; P14416; DiscoveRx D2 beta-arrestin cells, luminescence, 90 min; 100% = 57 uM dopamine signal; potentiation, % (test concentration not listed); 360,000 tested, 0.23% active; in the data active = potentiation above about 50%
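D2 cells co-treated with compound plus 50 nM dopamine (EC20) for 90 min at 37 deg C to detect potentiation. Beta-arrestin recruitment was read as enzyme-fragment luminescence after 1 h at ambient temperature. Full response was set by 57 uM dopamine.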
D2 antag – antagonizes the human D2 dopamine receptor | inhibition, % at 10 µM | 340,000 tested, 2% active | HEK293 TREx D2 cells, calcium flux, dopamine EC80; in the data active = inhibition above about 30%; inactive = below that, where a call was filed
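Overnight-induced (tetracycline, 30 C) HEK293 T-REx cells carrying force-coupled D2 receive a no-wash calcium dye, then compound, then EC80 dopamine at 180 s; signals are read kinetically throughout.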
A number is an active result; 0 = inactive; ? = inconclusive; - = no result shown; ! = not active in a repeat.

SMILES	D2 ag-1	D2 ag-2	D2 PAM-1	D2 PAM-2	D2 antag
COc1cc(/C=C(\C#N)C(=O)Nc2ccccc2C(=O)O)cc(Cl)c1OC	0	0	40.2	0	0
CC1(C)CC(=O)/C(=C(\O)CCCN2C(=O)c3ccccc3C2=O)C(=NCC(=O)O)C1	0	0	0	0	0
Cc1ccc(SCC(=O)OCC(=O)N(CCC#N)c2ccccc2)cc1	0	0	0	0	33
Oc1ccc(-c2nccc(-c3ccc(Cl)cc3Cl)n2)cc1	0	0	94.8	0	0
CSc1ccccc1NC(=O)c1cnc2scc(C)n2c1=O	0	0	36	0	0
Cc1cccc2c3c([nH]c12)CCN(C)C3	0	0	0	0	66.1
COc1ccc(CCNC(=O)NC2CCCCC2)cc1	0	0	0	0	30.8
C/C(=C\c1ccccc1)CN1CCN(c2ccccc2)CC1	?	0	0	0	0
CCOC(=O)C1CCCN(CCC(=O)Nc2c(C(=O)OC)[nH]c3cc(OC)ccc23)C1 (stereo unspecified)	0	0	0	0	0
COC(=O)[C@@H]1[C@H]2C[C@H]3c4[nH]c5ccccc5c4CCN3C[C@@H]2CC[C@@H]1O	0	0	0	0	58.1
CC1CCC(C(C)C)C(OC(=O)COC(=O)c2ccc(=O)[nH]c2)C1 (stereo unspecified)	0	0	0	0	0
CCOC(=O)C1=CNS(=O)(=O)NC1c1ccc(OC(C)=O)cc1 (stereo unspecified)	0	-	-	0	-
CN(C)c1ccc(/C=C/C(=O)c2cccnc2)cc1	0	59.1	0	0	0
O=C(O)CNS(=O)(=O)c1ccc2c(c1)Cc1cc(S(=O)(=O)NCC(=O)O)ccc1-2	0	0	0	0	0
COCCNC(=O)CN1C(=O)COc2ccc(Cl)cc21	0	0	0	0	35
Cc1ccc(N=Nc2c(N)[nH]n3c(=O)cc(-c4ccccc4)nc23)cc1	0	0	0	0	0
CCCN(CC(=O)Nc1ccccc1C)C(=O)CSc1ccccc1C	0	0	0	0	0
CN(CCN1CCc2ccccc2C1)Cc1nc(-c2ccc3c(c2)OCO3)no1	0	0	0	0	43.6
CCc1ccccc1NC1Nc2cc(C)nn2S1 (stereo unspecified)	0	0	56.5	0	0
COC(=O)c1cc2oc(C)cc2n1CC(=O)Nc1ccc(C)cc1C	-	0	0	-	-
Cc1cccc(/C(N)=N/OC(=O)c2ccc3c(c2)OCO3)c1	?	0	0	57.0	0
CCN(c1cccc(C)c1)S(=O)(=O)c1ccc2c(c1)CCN2C(C)=O	0	0	0	0	0
COc1cccc(OCC(=O)NC2CC(=O)N(c3cccc(OC)c3)C2)c1 (stereo unspecified)	-	0	0	-	-
CCOC(=O)c1c(C)[nH]c(C(=O)Cn2nnc(-c3ccccc3Cl)n2)c1C	0	0	0	0	0
CSc1ncccc1C(=O)N1CCC(C)(C(=O)O)C1 (stereo unspecified)	0	-	-	0	-
SMILES	D2 ag-1	D2 ag-2	D2 PAM-1	D2 PAM-2	D2 antag
CNc1ncnc2c1ncn2[C@H]1CN(Cc2ccc(Cl)cc2)C[C@@H](CO)O1	0	-	-	0	-
C=CCN(C(=O)c1csnn1)C(C(=O)NCc1ccc(F)cc1)c1ccccc1 (stereo unspecified)	0	0	0	0	51.6
CC1(C)S[C@@H]2[C@H](NC(=O)Cc3ccccc3)C(=O)N2[C@H]1C(=O)O	0	0	0	0	33!
Cc1cc(C)cc(OC(=O)N2CCOCC2)c1	0	0	0	0	37.8
C=CCN(CC=C)C(=S)Nc1cc(Cl)ccc1OC	42	0	0	0	0
COc1c(C)cccc1C(=O)Nc1cccc2ccc(C)nc12	-	-	0	-	-
Cc1ccc2c(c1)cc(CN(Cc1ccco1)C(=O)COc1ccccc1)c1nnnn12	0	0	0	0	0
Cc1ccc(F)c(C2C3C=CCC(c4cccc(-c5ccc(N(C)C)cc5)c4)C3C(=O)N2Cc2ccccc2)c1 (stereo unspecified)	0	0	0	0	0
COc1ccc(N2CCN(c3c4c(nc5nncn35)CCC4)CC2)cc1	-	0	0	-	-
Cc1c(C)c2c(OCC(=O)NCC(=O)NCC(=O)O)cc3c(c2oc1=O)CCC(C)(C)O3	0	0	30	0	0
COc1ccccc1N1CCN(C2CCCN(C(=O)c3cc(C)oc3C)C2)CC1 (stereo unspecified)	0	0	0	0	0
CCN1CCN(S(=O)(=O)c2ccc(Cl)c(C(=O)NC(C)(C)C)c2)CC1	0	0	0	0	30.4
O=C(NC1CCSC1=O)c1cccc(C(=O)NC2CCSC2=O)c1 (stereo unspecified)	0	0	0	0	42.0
CC(C)c1ccc(CNC(=O)c2ccc(N3CCCC3)c(NC(=O)NCc3ccc(F)cc3)c2)cc1	-	0	0	-	-
O=C(Nc1nccs1)c1cccc(N2C(=O)c3cccc4c([N+](=O)[O-])ccc(c34)C2=O)c1	0	0	0	74.5	0
CCC1(NC(C)=O)CC2CC1CC2NC(C)=O (stereo unspecified)	0	0	0	0	38.5
O=C(CCN1CCC(c2ccccc2)C1)c1ccc2c(c1)OCCO2 (stereo unspecified)	0	0	0	0	86.7
CCOC(=O)c1c(-c2cccc([N+](=O)[O-])c2)csc1NC(=O)C1CCCCC1	0	0	0	?	0
CCOC(=O)c1cc(NC(=O)c2ccc(C)cc2)c(=O)n2c1oc1ccc(Cl)cc12	-	0	0	-	-
CCN(C(=O)CN1C(=O)c2ccccc2Sc2ccc(C(=O)OC)cc21)c1cccc(C)c1	-	0	0	-	-
O=C(CC1SC(N2CCOCC2)=NC1=O)Nc1ccc(Cl)cc1 (stereo unspecified)	0	0	0	0	58.2
CCCOC(=S)NC(=O)c1sc2ccccc2c1Cl	0	0	0	0	31
CCOc1ccc(NC(=O)CN(c2ccc(OC)c(OC)c2)S(=O)(=O)c2ccc(C)cc2)cc1	0	0	0	0	55.0
CCC1(C)Cc2nc3sc(C(=O)O)c(N)c3cc2CO1 (stereo unspecified)	0	0	0	0	37
COc1ccccc1-c1cc(C(=O)NC(C)c2ccccc2)no1 (stereo unspecified)	0	0	0	0	61
CC(C)(C)c1nn(-c2ccccc2)c2nc(Cl)c(C=O)cc12	0	0	0	0	32.1
N#CC1=C(N)NC(SCc2ccc(Br)cc2)=C(C#N)C12CCCCC2	0	-	-	0	-
CCOC(=O)C1=C[C@@H](C(C)(C)C)N(S(=O)(=O)c2ccc(C)cc2)[C@H]1c1ccc(Cl)c(Cl)c1	0	-	-	0	-
CC1CCCCC1NC(=O)Cn1cccc1C(=O)c1ccccc1 (stereo unspecified)	0	0	35	0	0
CN(C)C=Nc1c(Br)cc(Br)c2nonc12	0	62.9	0	0	0

Bioassay records (PubChem BioAssay)
